The list is not random: actives were taken first. Their share in the collection is about 6.3%.
TIM10 inh: growth inhibitors of isogenic TIM10 control yeast, primary screen, counter-screen for tim10-1 yeast inhibitor project, luminescence, uHTS; S. cerevisiae TIM10 strain growth, BacTiter-Glo luminescence, 24 h; inhibition, % at 10 µM; 330,000 compounds, 1.4% hits; AID 463195, 2010;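 active = inhibition of 40% or more at the single tested concentration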;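 note: wild-type TIM10 isogenic control strain grown at permissive 25 °C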
MPTP inh: mitochondrial permeability transition pore inhibitors, primary screen, biochemical, isolated mouse mitochondria, absorbance; Ca2+ swelling absorbance, 30 min; inhibition, % at 10 µM; 360,000 compounds, 1.4% hits;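 active = inhibition of 50% or more, scaled per plate between neutral and stimulator controls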
Mdm2 MdmX PPI: inhibitors of human Mdm2-MdmX association, primary screen, cell-based, luminescence, split luciferase, SaOS-2, uHTS; Protein Mdm4 (Homo sapiens) + E3 ubiquitin-protein ligase Mdm2 (Homo sapiens), …; SaOS-2 split-luciferase Mdm2/MdmX complementation; inhibition, % at 8 µM; 330,000 compounds, 3% hits;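 active = inhibition of at least 50% at 8 µM in the primary screen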
Target sequence (O15151 whole entry, looked up): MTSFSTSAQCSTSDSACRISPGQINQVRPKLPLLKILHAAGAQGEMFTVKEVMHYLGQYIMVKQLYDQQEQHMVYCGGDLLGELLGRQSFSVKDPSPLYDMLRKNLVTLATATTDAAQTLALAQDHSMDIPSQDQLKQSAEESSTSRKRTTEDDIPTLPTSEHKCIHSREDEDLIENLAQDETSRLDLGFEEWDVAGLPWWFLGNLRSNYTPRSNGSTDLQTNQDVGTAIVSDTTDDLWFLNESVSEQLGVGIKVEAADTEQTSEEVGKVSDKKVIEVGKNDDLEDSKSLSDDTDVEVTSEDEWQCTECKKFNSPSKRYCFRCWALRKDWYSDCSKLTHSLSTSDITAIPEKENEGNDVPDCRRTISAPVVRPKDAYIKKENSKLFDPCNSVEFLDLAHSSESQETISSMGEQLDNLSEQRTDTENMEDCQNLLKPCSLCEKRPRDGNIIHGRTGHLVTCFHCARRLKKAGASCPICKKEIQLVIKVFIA
Target sequence (Q00987 whole entry, looked up): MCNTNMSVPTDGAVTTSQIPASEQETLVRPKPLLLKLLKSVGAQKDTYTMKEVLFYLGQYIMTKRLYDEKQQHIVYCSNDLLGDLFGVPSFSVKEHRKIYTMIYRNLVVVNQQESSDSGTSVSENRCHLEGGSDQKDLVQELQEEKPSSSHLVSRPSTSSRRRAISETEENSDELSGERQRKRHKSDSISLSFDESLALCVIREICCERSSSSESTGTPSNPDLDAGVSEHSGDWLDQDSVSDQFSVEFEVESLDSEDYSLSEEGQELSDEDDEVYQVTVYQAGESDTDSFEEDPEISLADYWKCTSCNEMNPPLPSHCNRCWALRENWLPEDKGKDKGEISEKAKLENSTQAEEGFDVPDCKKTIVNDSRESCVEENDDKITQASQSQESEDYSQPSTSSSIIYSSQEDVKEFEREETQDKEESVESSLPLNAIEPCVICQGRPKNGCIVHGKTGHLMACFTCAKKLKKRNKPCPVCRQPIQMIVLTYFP
tim23-1 inh: growth inhibitors of tim23-1 mutant yeast, primary screen, luminescence, uHTS; S. cerevisiae tim23-1 growth, BacTiter-Glo luminescence, 24 h; inhibition, % at 20 µM; 330,000 compounds, 1.3% hits; AID 463212, 2010;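 active = growth inhibition of the mutant yeast at or above 50%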;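 note: temperature-sensitive mutant grown at 25 °C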
tim10-1 inh: growth inhibitors of tim10-1 mutant yeast, primary screen, luminescence, uHTS; S. cerevisiae tim10-1 ts strain growth, BacTiter-Glo, 24 h; AID 463190, 2010; inhibition, % at 20 µM; 330,000 compounds, 2.2% hits;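 active = inhibition of at least 40%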;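 note: mutant grown at 25 °C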
Mdm2 MdmX conf: Mdm2-MdmX complex disruptors, retested hits, confirmation, luminescence, single concentration. shares compounds with Mdm2 MdmX PPI. Mdm2-MdmX binding, luminescent assay. inhibition, % at 8 µM. 10,000 compounds, 55% hits. AID 489028, 2010; in the data active = inhibition above about 40%
FLuc counter: full-length luciferase signal inhibition, confirmation, counter-screen for Mdm2/MdmX interaction inhibitor project, cell-based, single concentration, SaOS-2; 6,200 compounds, 77% hits; inhibition, % at 8 µM; shares compounds with Mdm2 MdmX PPI; SaOS-2 full-length luciferase counterscreen, luminescence; AID 504607, 2011;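 active = mean inhibition at 8 µM reaching about 37%, which flags the compound as non-specific, limit read from the data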;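 note: p53-null SaOS-2 cells with luciferase driven by a doxycycline-inducible promoter; compound on cells about two nights before reading with doxycycline added after day one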
Of the large screens only hits and unclear results are named; the others gave an inactive call (follow-up assays come after a bar, where shown).

COc1cc(C(C[N+](=O)[O-])c2c(C)[nH]c3ccccc23)ccc1O (centres undefined)	none
CC1CN(C(=O)COC(=O)c2cncc(Br)c2)CC(C)O1 (centres undefined)	none (no result: TIM10 inh, Mdm2 MdmX PPI, tim23-1 inh, tim10-1 inh)
Cn1c(=O)oc2cc(S(=O)(=O)N3CCc4ccccc43)ccc21	none
COC(=O)c1ccc(/C=C2/SC(=S)N(CCCC(=O)Nc3ccc(O)cc3)C2=O)cc1	Mdm2 MdmX PPI 99.6 | Mdm2 MdmX conf 55.1 | FLuc counter inactive
O=c1cccc(-c2cccc3ccccc23)o1	none (no result: TIM10 inh, Mdm2 MdmX PPI, tim23-1 inh, tim10-1 inh)
CCOC(=O)c1c2ccc(OCC(=O)N/N=C/c3ccc(C)cc3)cc2n2ccccc12	Mdm2 MdmX PPI 83.8 | Mdm2 MdmX conf 78.8 | FLuc counter 107.0
C[C@@]12C(=O)Nc3ccccc3C(=O)N1[C@H]1c3cc(Br)ccc3OC[C@@H]1[C@@H]2c1ccccc1	Mdm2 MdmX PPI 63.4 | Mdm2 MdmX conf 53.0 | FLuc counter inactive
N=c1c(-c2nc3ccccc3[nH]2)cc(C(=O)c2cccs2)nn1-c1ccc(Cl)cc1	Mdm2 MdmX PPI 62.8 (no result: MPTP inh) | Mdm2 MdmX conf inactive
Brc1ccc2ncnc(Nc3ccc(N4CCOCC4)cc3)c2c1	Mdm2 MdmX PPI 62.0 | Mdm2 MdmX conf 65.5 | FLuc counter inactive
CN1CCN(S(=O)(=O)c2cc([N+](=O)[O-])ccc2N2CCCCCC2)CC1	none
O=C(O)c1cccnc1SC1CC(=O)N(c2ccccc2)C1=O (centres undefined)	none
C=CCn1cnc2c(c1=O)c1nc3ccccc3nc1n2/N=C/c1cccc(OC)c1OC	Mdm2 MdmX PPI 59.3 | Mdm2 MdmX conf inactive
COc1ccc(C(=O)CC(=O)c2ccc(F)cc2)cc1	none
CCN1CCN(c2cc(C(C)C)nc3c(-c4ccccc4)c(C)nn23)CC1	Mdm2 MdmX PPI 54.6 | Mdm2 MdmX conf inactive
Brc1ccc(C2=Nn3c(nnc3-c3n[nH]c4c3CCC4)SC2)cc1	Mdm2 MdmX PPI 80.2 | Mdm2 MdmX conf 79.5 | FLuc counter 72.5
O=C(NCc1ccccc1)C1=C[C@H](C2CCCCC2)C[C@H](OCc2ccc(CO)cc2)O1	Mdm2 MdmX PPI 51 | Mdm2 MdmX conf 63 | FLuc counter 60
COc1cc(NS(=O)(=O)c2ccc(N/C=C(\C#N)c3nc4cc(Cl)ccc4o3)cc2)nc(OC)n1	Mdm2 MdmX PPI 54.0 | Mdm2 MdmX conf 43.5 | FLuc counter inactive
Cc1ccc(N(C)S(=O)(=O)c2cccc(C(=O)N(C)Cc3cnn(-c4ccccc4)c3)c2)cc1	Mdm2 MdmX PPI 66 | Mdm2 MdmX conf 47 | FLuc counter 96
Nc1ncnc(NCc2ccccc2)c1[N+](=O)[O-]	none
COc1ccc(NC(=O)Nc2ccc(OC)cc2)cc1	none
COc1ccc(CN(C(=O)CSc2nnc(-c3c[nH]c4ccccc34)o2)c2ccc(F)cc2)cc1OC	Mdm2 MdmX PPI 66 | Mdm2 MdmX conf 74 | FLuc counter 70
Cc1ccc(NC(=O)COc2ccc(/C=C3/SC(=Nc4ccccc4)N(Cc4cccnc4)C3=O)cc2)cc1	Mdm2 MdmX PPI 50.8 | Mdm2 MdmX conf inactive
OC(c1ccco1)c1nc(-c2cccs2)cs1 (centres undefined)	none (no result: TIM10 inh, Mdm2 MdmX PPI, tim23-1 inh, tim10-1 inh)
Cc1ccc(-n2nc3c(=O)n(CC(=O)NC(C)CCc4ccccc4)nc(C)c3c2C)cc1 (centres undefined)	Mdm2 MdmX PPI 50 | Mdm2 MdmX conf inactive
CCc1cc(C(=O)Nc2nc(-c3ccccn3)cs2)sc1C	Mdm2 MdmX PPI 51.9 | Mdm2 MdmX conf 55.9 | FLuc counter 50.8
CN1CCN(C(=O)CCCN2C(=O)/C(=C/c3cccc(Br)c3)SC2=S)CC1	Mdm2 MdmX PPI 63.4 | Mdm2 MdmX conf inactive | FLuc counter inactive
O=C(CN1CCN(CC(=O)Nc2ccc3c(c2)OC2(CCCCC2)O3)CC1)Nc1cccc(F)c1	none (no result: TIM10 inh, Mdm2 MdmX PPI, tim23-1 inh, tim10-1 inh)
CC(C)(C)N1C(=O)[C@H]2[C@@H](c3ccc(Br)cc3)N3C(=O)N(c4ccc(Br)cc4)C(=O)[C@@]3(Cc3ccccc3)[C@H]2C1=O	Mdm2 MdmX PPI 82.6 | Mdm2 MdmX conf 88.7 | FLuc counter inactive
CC(C)c1ccc(NC(=O)C2(C)Cc3c(-c4ccc(C(N)=O)cc4)ccnc3O2)cc1 (centres undefined)	none (no result: TIM10 inh, Mdm2 MdmX PPI, tim23-1 inh, tim10-1 inh)
OC(c1ccccc1)(c1nc(-c2ccc(F)c(Cl)c2)cs1)C(F)(F)F (centres undefined)	none (no result: TIM10 inh, Mdm2 MdmX PPI, tim23-1 inh, tim10-1 inh)
CC(C)(C)n1nnnc1C(c1ccccc1)N1CCN(c2ncc(C(F)(F)F)cc2Cl)CC1 (centres undefined)	none (no result: TIM10 inh, Mdm2 MdmX PPI, tim23-1 inh, tim10-1 inh)
Cc1ccc(S(=O)(=O)Nc2cccc(-c3ccc4nncn4n3)c2)cc1	Mdm2 MdmX PPI 63.4 | Mdm2 MdmX conf 77.8 | FLuc counter 65.7
CCOc1ccc(NC(=O)c2cccc(S(=O)(=O)NCc3cccnc3)c2)cc1	none (no result: TIM10 inh, Mdm2 MdmX PPI, tim23-1 inh, tim10-1 inh)
Cc1cccc(-c2cc3nc(C)cc(NCCCN(C)C)n3n2)c1	Mdm2 MdmX PPI 65 | Mdm2 MdmX conf inactive
CCCN1C(=O)/C(=C/c2c(N3CCNC(=O)C3CC(=O)OCC)nc3c(C)cccn3c2=O)SC1=S (centres undefined)	Mdm2 MdmX PPI 74 | Mdm2 MdmX conf 68 | FLuc counter 74
CCC(CC)C(=O)N(C)c1c(C)nc2c(OCc3ccc(C(F)(F)F)cc3)cccn12	none (no result: TIM10 inh, Mdm2 MdmX PPI, tim23-1 inh, tim10-1 inh)
CCCn1c2ccccc2c2cnn(CC(=O)NC3CCCC(C)C3C)c(=O)c21 (centres undefined)	Mdm2 MdmX PPI 88.9 | Mdm2 MdmX conf inactive
C/C(=N\NC(=O)c1c(Br)cnn1C)c1ccc(NC(=O)c2ccc(F)cc2)cc1	Mdm2 MdmX PPI 67 | Mdm2 MdmX conf inactive
COc1ccc(/C=C2\SC(=S)N(CCC(=O)N3CCOCC3)C2=O)cc1	none
CC1CCN(Cc2c(C(=O)N/N=C/c3ccc(C(C)(C)C)cc3)nnn2-c2nonc2N)CC1	Mdm2 MdmX PPI 50.4 | Mdm2 MdmX conf inactive
CCCCC(=O)Nc1ccc(C(N)=O)cc1	none
CCOc1cc(NC(=O)C2CC2)c(OCC)cc1NC(=O)c1ccccc1OCC	none
CCN(CC)CCN(C(=O)/C=C/c1cccs1)c1nc2ccc(C)cc2s1	Mdm2 MdmX PPI 65.1 | Mdm2 MdmX conf inactive
CCCCNC(=O)C1c2ccccc2OCC(=O)N1CCOC (centres undefined)	none (no result: TIM10 inh, Mdm2 MdmX PPI, tim23-1 inh, tim10-1 inh)
COc1ccc2c(c1)C(=O)N1[C@H]3c4cc(Cl)ccc4OC[C@@H]3[C@H](c3ccccc3)[C@]1(C)C(=O)N2	none
CSC(=Nc1ccccc1)N=C(SCc1ccccc1)N(C)C	none (no result: TIM10 inh, Mdm2 MdmX PPI, tim23-1 inh, tim10-1 inh)
CC(=O)c1ccc(OCC(=O)NC(=O)NC2CCCC2)cc1	none (no result: TIM10 inh, Mdm2 MdmX PPI, tim23-1 inh, tim10-1 inh)

Compound activity as filed in PubChem BioAssay.
